Source: PubChem BioAssay AID602364 (National Center for Advancing Translational Sciences (NCATS), 2012)
Records with an inconclusive call do not appear. Activity calls are given as the source filed them. The call rests on the fitted dose curve; in most records, active means well fitted inhibition curve with a large enough effect; inconclusive means small, poorly fitted or top-dose-only effect; inactive means flat fitted curve, though single readings scatter.

The compounds below were run against Luciferin 4-monooxygenase (Photinus pyralis) (UniProt P08659) (assay: FLuc inhibitory activity for the follow-up compounds in a biochemical assay with 1mM ATP). Settings: purified P. pyralis luciferase, luminescence; series mostly up to 57.5 µM; activity change, negative = inhibition: at the top concentration.
Chain of Luciferin 4-monooxygenase (Photinus pyralis) (P08659 whole entry, looked up): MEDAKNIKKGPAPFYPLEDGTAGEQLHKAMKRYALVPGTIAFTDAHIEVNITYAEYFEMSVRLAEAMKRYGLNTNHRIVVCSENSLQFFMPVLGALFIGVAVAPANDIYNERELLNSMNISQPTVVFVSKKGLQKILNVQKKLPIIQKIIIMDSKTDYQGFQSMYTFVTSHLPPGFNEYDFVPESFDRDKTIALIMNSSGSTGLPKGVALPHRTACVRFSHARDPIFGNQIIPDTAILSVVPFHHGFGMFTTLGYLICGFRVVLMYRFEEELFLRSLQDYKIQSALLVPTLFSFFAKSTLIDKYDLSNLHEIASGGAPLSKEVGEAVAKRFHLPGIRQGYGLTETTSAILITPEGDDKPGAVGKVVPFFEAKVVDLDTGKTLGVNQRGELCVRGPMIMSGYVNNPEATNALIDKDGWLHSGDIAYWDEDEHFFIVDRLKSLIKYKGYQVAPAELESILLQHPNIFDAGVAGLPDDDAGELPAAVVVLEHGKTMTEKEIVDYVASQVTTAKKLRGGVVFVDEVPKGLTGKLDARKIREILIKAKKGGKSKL
In short: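 qHTS, 12 concentrations from ~60uM down to 0.3nM, against 10nM firefly luciferase; substrates at 1mM ATP and 10uM D-luciferin, in 50mM Tris acetate pH 7.5, 10mM Mg acetate; light output imaged.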
For `COc1ccc2nc(NC(=O)c3ccc([N+](=O)[O-])o3)sc2c1`, the Potency was 3.26 µM (active). For `COc1ccc2nc(NC(=O)C3CCN(S(=O)(=O)c4cccnc4)CC3)sc2c1`, the “activity change, negative = inhibition” value was 1.18% (inactive). `O=C(Nc1ccccc1C(=O)O)c1cccc(C(=O)Nc2ccccc2C(=O)O)c1` was tested, and the Potency was 11.6 µM (active).
